The list is not random: actives were taken first. Their share in the collection is about 11%.
Tau ThT inhib: qHTS for Inhibitors of Tau Fibril Formation, Thioflavin T Binding; Microtubule-associated protein tau (Homo sapiens), P10636; recombinant tau K18 P301L, heparin-induced fibrillization, ThT fluorescence; Potency, µM (top dose mostly 57.4 µM), for the others: at the highest dose activity, negative = inhibition, actives largely listed as inhibitors; 2.1% of 270,000 active; AID 1460, 2008; further: potency means the concentration at half of the fitted maximal effect; nearly all actives have a fitted effect of over 55% in size
Target sequence (P10636 561-689 P618L limits assumed): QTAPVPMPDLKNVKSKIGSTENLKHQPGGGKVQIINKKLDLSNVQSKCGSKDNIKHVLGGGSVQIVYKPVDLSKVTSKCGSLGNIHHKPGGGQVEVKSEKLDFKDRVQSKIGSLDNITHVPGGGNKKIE
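Using a mix of unlabeled (15 uM) and Alexa 594-labeled (0.24 uM) tau K18 P301L, heparin-triggered fibrillization over 6 hr at 37 C was scored by ThT fluorescence.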
G9a inh: qHTS Assay for Inhibitors of Histone Lysine Methyltransferase G9a; Histone-lysine N-methyltransferase EHMT2 (Homo sapiens), Q96KQ7; G9a H3K9 monomethylation, AlphaScreen, 2 h; 8.8% of 350,000 active; Potency, µM (highest dose often 102 µM), for the others: at the highest dose activity, negative = inhibition, actives largely listed as inhibitors; further: potency means the concentration at half of the fitted maximal effect; nearly all actives have a fitted effect of over 75% in size
Target sequence (Q96KQ7 913-1193 limits assumed): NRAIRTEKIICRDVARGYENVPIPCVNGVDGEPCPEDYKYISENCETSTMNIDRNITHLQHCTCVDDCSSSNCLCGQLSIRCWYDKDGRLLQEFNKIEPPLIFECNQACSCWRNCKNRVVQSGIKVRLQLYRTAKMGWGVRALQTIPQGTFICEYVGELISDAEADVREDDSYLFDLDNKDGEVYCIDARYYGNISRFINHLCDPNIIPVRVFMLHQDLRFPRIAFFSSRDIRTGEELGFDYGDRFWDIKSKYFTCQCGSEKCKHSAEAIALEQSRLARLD
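AlphaScreen detection with an anti-monomethyl H3K9 antibody quantified product after a 2 h room-temperature reaction containing 500 nM biotinylated H3K9 peptide, 20 µM SAM and 20 nM enzyme, which had been preincubated 15 min with compound.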
Sfp PPTase inh: qHTS Assay for Inhibitors of Bacillus subtilis Sfp phosphopantetheinyl transferase (PPTase); 4'-phosphopantetheinyl transferase ffp (Bacillus subtilis), Q9F4F7; Biochemical Sfp PPTase activity, qHTS; Potency, µM, without a hit: largest response in the series, negative = inhibition, hits mostly inhibitors; 3.5% of 310,000 active; AID 1490, 2009;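 further: the enzyme is Sfp with the accession as filed and its product quenches rhodamine fluorescence; potency means the concentration at half of the fitted maximal effect; 0% = enzyme reaction without inhibitor and -100% = no enzyme wells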
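Step 1, compound plus 15 nM Sfp-PPTase, 15 min, room temperature. Step 2, add rhodamine-CoA (5 uM) and BHQ-2-YbbR (12.5 uM). Step 3, read 525/598 nm fluorescence at 0 and 30 min.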
Tau fluor cs: Counterscreen qHTS for Inhibitors of Tau Fibril Formation, Fluorescence Polarization; Potency, µM (highest dose often 57.7 µM), for inactives: at the highest dose activity change, negative = decrease; tau K18 P301L (four-repeat tau fragment) Alexa594 fluorescence, heparin fibrillization; 0.93% of 280,000 active; further: potency means the concentration at half of the fitted maximal effect; nearly all actives have a fitted effect of over 55% in size
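Human K18 P301L tau (15 uM unlabeled plus 0.24 uM Alexa 594-labeled, final) in 100 mM sodium acetate pH 7 was mixed with compound and 20 uM heparin and incubated 6 hr at 37 C.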
FBPA coupling cs: qHTS Assay for Inhibitors of Fructose-1,6-bisphosphate Aldolase from Giardia Lamblia: Coupling assay counterscreen. coupling enzyme system counterscreen, AmpLite Red fluorescence. activity change, negative = inhibition, % at 58.2 µM, hits read low. 0.67% of 290,000 active; in the data active means activity change below about -30%
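Compounds tested against the coupling enzymes alone at 57.5 uM final; readout was AmpLite Red fluorescence (525/598 nm) after 20 min at RT.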
Tau fibril FP: qHTS for Inhibitors of Tau Fibril Formation, Fluorescence Polarization; 0.39% of 280,000 active; K18 P301L tau heparin fibrillization, Alexa594 FP, 6 h; Microtubule-associated protein tau (Homo sapiens), P10636; AID 1468, 2008; Potency, µM (doses to about 57.7 µM), for the others: at the highest dose activity, negative = inhibition, usual class: inhibitors; further: potency means the concentration at half of the fitted maximal effect; nearly all actives have a fitted effect of over 55% in size
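FP of Alexa 594-tau after heparin (20 uM) induction. Substrate: human K18 P301L, 15 uM unlabeled, 0.24 uM labeled. Buffer 100 mM sodium acetate pH 7. 6 hr, 37 C.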
Numbers without * were called inactive; ! = not active in a repeat; [ ] = remark or other dose. Unless noted, the call rests on the fitted dose curve; in most records, active means well fitted curve in the direction sought with a large enough effect; inconclusive means small, poorly fitted or top-dose-only effect, or another doubt; inactive means no such curve, though single readings can be large; an effect the other way counts as inactive or inconclusive. Unless noted, on the % scale 0 is the no-effect control and ±100 the full control effect.

`Cc1ccc(C)c(N2CCN(C(=O)CCCOc3cc(=O)n(C)c4ccccc34)CC2)c1` gave Tau ThT inhib inconclusive, Sfp PPTase inh -32.5%, Tau fluor cs -3.9%, FBPA coupling cs 1.4 and Tau fibril FP -11.4%.
COCCN1C(=O)N[C@@H](c2cccc(F)c2)C(C(C)=O)=C1C was read as Tau ThT inhib 2.8%[11.5 µM], Sfp PPTase inh 23.2%, Tau fluor cs -1.6%[11.6 µM], FBPA coupling cs -0.7 and Tau fibril FP -1.0%[11.6 µM].
`CC(C)CN1C(=O)CC(Sc2ccccc2C(=O)O)C1=O` (centres undefined) gave Tau ThT inhib -9.5%, G9a inh 1.12µM*, Sfp PPTase inh -5.2%, Tau fluor cs -4.9%, FBPA coupling cs 6.4 and Tau fibril FP 3.8%.
Cc1nnc(N2CCN(c3ccc(Cl)cc3)CC2)c2c1nnn2Cc1ccc(F)cc1 was read as Tau ThT inhib -17.8%, G9a inh 9.8%[59 µM], Tau fluor cs -12.4% and Tau fibril FP 7.3%.
Screening CN(CC(O)CN)CC(O)CN1CCCCC1 (centres undefined) returned Tau ThT inhib -3.3%, G9a inh 3.55µM*, Sfp PPTase inh -18.4%, Tau fluor cs -3.5%, FBPA coupling cs 2.8 and Tau fibril FP -5.8%.
For CC(=O)c1cc(NC(=O)c2cccc(C(F)(F)F)c2)c(=O)oc1C the results were Tau ThT inhib 25.1µM*, G9a inh 25.1µM*, Sfp PPTase inh 14.1µM*, Tau fluor cs -28.5%, FBPA coupling cs 1.6 and Tau fibril FP 35.5µM*.
`O=C(O)CCc1ccc(-c2ccccc2)n1-c1cccc(C(=O)O)c1` gave G9a inh -11.9%[2.33 µM], Sfp PPTase inh 70.8µM* and FBPA coupling cs 15.4.
CCOC(=O)C1CCCN(S(=O)(=O)c2csc(C(N)=O)c2)C1 (centres undefined) was read as Tau ThT inhib -9.2%, G9a inh -11.7%[59 µM], Tau fluor cs -10.3% and Tau fibril FP 1.8%.
CCn1cc(S(=O)(=O)c2ccccc2)c(=O)c2cc(F)c(N3CCN(c4ccccc4)CC3)cc21 was read as Tau ThT inhib 8.2%, G9a inh -22.9%[59 µM], Tau fluor cs 1.4% and Tau fibril FP -5.0%.
For COc1ccc(-c2noc(-c3ccc(Cl)cc3[N+](=O)[O-])n2)cc1OC the results were Tau ThT inhib 2.5%, G9a inh 19.4%[59 µM], Sfp PPTase inh -20.7%, Tau fluor cs 2.5%, FBPA coupling cs 0.2 and Tau fibril FP 1.4%.
Screening CCc1ccc(OCC(=O)NC(=S)Nc2cccc(CO)c2)c(Br)c1 returned Tau ThT inhib inconclusive, G9a inh -45.5%[12.7 µM], Sfp PPTase inh 25.1µM*, Tau fluor cs inconclusive, FBPA coupling cs 0.8 and Tau fibril FP inconclusive.
Screening CN1CCN(/N=C/c2nc(-c3ccccc3Cl)n3ccccc23)CC1 returned Tau ThT inhib -2.3%, G9a inh 28.2µM*, Sfp PPTase inh 14.1%, Tau fluor cs -9.7%, FBPA coupling cs 1.7 and Tau fibril FP 2.9%.
For CCN1CCN(c2nc(NCCO)c3ccccc3n2)CC1 the results were G9a inh 39.8µM*, Sfp PPTase inh -3.2% and FBPA coupling cs 1.9.
Screening CS(=O)(=O)N(Cc1ccccc1)c1ccc(C(=O)N2CCN(c3cccc(Cl)c3)CC2)cc1 returned Tau ThT inhib -14.4%, G9a inh 11.1%[59 µM], Sfp PPTase inh 7.6%, Tau fluor cs -21.2%, FBPA coupling cs -0.7 and Tau fibril FP -12.1%.
For CCCCn1c(N)c(N(CC)C(=O)CSCC(=O)Nc2ccc(OC)cc2)c(=O)[nH]c1=O the results were G9a inh 50.1µM*.
For NC(=O)c1ccc([N+](=O)[O-])cc1SCc1ccccc1 the results were Tau ThT inhib -21.4%, G9a inh 39.8µM*, Sfp PPTase inh -10.6%, Tau fluor cs -21.4% and Tau fibril FP 7.4%.
CCOCCCNS(=O)(=O)c1ccccc1 was read as Tau ThT inhib -2.4%, G9a inh 0.0%, Sfp PPTase inh 5.7%, Tau fluor cs -3.3%, FBPA coupling cs 2.6 and Tau fibril FP -3.1%.
For O=C(NCCCSc1ccccc1)c1cccnc1 the results were G9a inh 28.2µM* and Sfp PPTase inh 14.7%.
For c1ccc2c(C3CCO3)cccc2c1 (centres undefined) the results were G9a inh -1.7%[0.501 µM].
For CCn1cnc2cc(NCc3nc4ccccc4n3C)ccc21 the results were Tau ThT inhib inconclusive, G9a inh 2.51µM*, Sfp PPTase inh 2.2%, Tau fluor cs -2.7%, FBPA coupling cs -1.4 and Tau fibril FP -1.0%.
Screening Cc1ccc(C(C)C)c(OCCN2C(=O)NC(C)(C)C2=O)c1 returned Tau ThT inhib -3.8%, G9a inh -8.7%, Sfp PPTase inh 23.5%, Tau fluor cs -9.3%, FBPA coupling cs 0.5 and Tau fibril FP -2.1%.
Cc1cccc(N(CC(=O)NC2CCCCC2)C(=O)Cn2nnc(-c3ccc(C)o3)n2)c1 was read as Tau ThT inhib 1.0%, G9a inh 44.7µM*, Sfp PPTase inh 0.8%, Tau fluor cs 1.1%, FBPA coupling cs 1.3 and Tau fibril FP -1.4%.
Screening COc1cc2c(cc1OC)CN(Cc1ccc(OC)c(C)c1OC)CC2 returned Tau ThT inhib -10.0%, G9a inh inconclusive, Sfp PPTase inh 0.2%, Tau fluor cs -3.5%, FBPA coupling cs 0.7 and Tau fibril FP inconclusive.
`CCOC(=O)c1c(N)sc2c(OC)c(Br)ccc12` gave Tau ThT inhib inconclusive, G9a inh 14.4%[59 µM], Sfp PPTase inh -9.4%, Tau fluor cs 25.1µM*[quencher], FBPA coupling cs -3.0 and Tau fibril FP 5.7%.
`CC1=C(n2nnc3ccccc32)C(c2ccccc2)C(C#N)=C(N)O1` (centres undefined) gave Tau ThT inhib inconclusive, G9a inh inconclusive, Sfp PPTase inh 1.6%, Tau fluor cs -7.3%, FBPA coupling cs -42.2* and Tau fibril FP -3.6%.
For C=C1c2cccc(O)c2C(O)=C2C(=O)[C@]3(O)C(O)=C(C(N)=O)C(=O)[C@@H](N(C)C)[C@@H]3[C@@H](O)[C@H]12 the results were Tau ThT inhib inconclusive, G9a inh -160.4%[59 µM], Sfp PPTase inh 35.5µM*, Tau fluor cs inconclusive, FBPA coupling cs -2.3 and Tau fibril FP inconclusive.

Screens deposited in PubChem by National Center for Advancing Translational Sciences (NCATS).
